According to the supplement of paper PMC4466140:

The binders below were run against ScBbc1 (assay: SPOT peptide array binding signal intensity (averaged, normalized) (arbitrary units (background-subtracted, floor 0; scale differs between SH3 domains)); higher = stronger binding of the SH3 domain to the peptide).
Outline: (§1)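 GST-SH3 fusions from four yeast species, purified on glutathione Sepharose, were incubated at 10 μg/ml overnight at 4°C on membranes of synthetic 15-mer peptides in which cysteines were replaced with serines. Binding signal is the normalized, background-subtracted spot intensity averaged over replicates, in domain-specific arbitrary units.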

Binder | SPOT peptide array binding signal intensity
NTMKKRPAPPSLPSL | 4.5

Each binder was assayed against ScBem1-D1 in the same assay as above.
Outline: as §1

Binder | SPOT peptide array binding signal intensity
NTMKKRPAPPSLPSL | 1

These binders were tested against ScBzz1-D1 in the same assay as above.
Outline: as §1

Binder | SPOT peptide array binding signal intensity
NTMKKRPAPPSLPSL | 134

These binders were tested against ScBzz1-D2 in the same assay as above.
Outline: as §1

Binder | SPOT peptide array binding signal intensity
NTMKKRPAPPSLPSL | 59

Each binder was assayed against ScCyk3 in the same assay as above.
Outline: as §1

Binder | SPOT peptide array binding signal intensity
NTMKKRPAPPSLPSL | 11

These binders were tested against ScFus1 in the same assay as above.
Outline: as §1

Binder | SPOT peptide array binding signal intensity
NTMKKRPAPPSLPSL | 457

These binders were tested against ScHof1 in the same assay as above.
Outline: as §1

Binder | SPOT peptide array binding signal intensity
NTMKKRPAPPSLPSL | 19.5

The binders below were run against ScHse1 in the same assay as above.
Outline: as §1

Binder | SPOT peptide array binding signal intensity
NTMKKRPAPPSLPSL | 1410

What follows are binders tested against ScLsb1 in the same assay as above.
Outline: as §1

Binder | SPOT peptide array binding signal intensity
NTMKKRPAPPSLPSL | 29.5

What follows are binders tested against ScLsb2 in the same assay as above.
Outline: as §1

Binder | SPOT peptide array binding signal intensity
NTMKKRPAPPSLPSL | ≤ 0

These binders were tested against ScLsb3 in the same assay as above.
Outline: as §1

Binder | SPOT peptide array binding signal intensity
NTMKKRPAPPSLPSL | 344

Each binder was assayed against ScLsb4 in the same assay as above.
Outline: as §1

Binder | SPOT peptide array binding signal intensity
NTMKKRPAPPSLPSL | 130

These binders were tested against ScMyo3 in the same assay as above.
Outline: as §1

Binder | SPOT peptide array binding signal intensity
NTMKKRPAPPSLPSL | 350

What follows are binders tested against ScMyo5 in the same assay as above.
Outline: as §1

Binder | SPOT peptide array binding signal intensity
NTMKKRPAPPSLPSL | 287

The binders below were run against ScNbp2 in the same assay as above.
Outline: as §1

Binder | SPOT peptide array binding signal intensity
NTMKKRPAPPSLPSL | 383

These binders were tested against ScPex13 in the same assay as above.
Outline: as §1

Binder | SPOT peptide array binding signal intensity
NTMKKRPAPPSLPSL | 310

What follows are binders tested against ScRvs167 in the same assay as above.
Outline: as §1

Binder | SPOT peptide array binding signal intensity
NTMKKRPAPPSLPSL | 64.5

What follows are binders tested against ScSho1 in the same assay as above.
Outline: as §1

Binder | SPOT peptide array binding signal intensity
NTMKKRPAPPSLPSL | 837

These binders were tested against ScSla1-D1-D2 in the same assay as above.
Outline: as §1

Binder | SPOT peptide array binding signal intensity
NTMKKRPAPPSLPSL | 234

These binders were tested against ScSla1-D3 in the same assay as above.
Outline: as §1

Binder | SPOT peptide array binding signal intensity
NTMKKRPAPPSLPSL | 521

The binders below were run against SpAbp1-D1 in the same assay as above.
Outline: as §1

Binder | SPOT peptide array binding signal intensity
NTMKKRPAPPSLPSL | 78.5

The binders below were run against SpBbc1 in the same assay as above.
Outline: as §1

Binder | SPOT peptide array binding signal intensity
NTMKKRPAPPSLPSL | 3

These binders were tested against SpBzz1-D1 in the same assay as above.
Outline: as §1

Binder | SPOT peptide array binding signal intensity
NTMKKRPAPPSLPSL | 1170

Each binder was assayed against SpBzz1-D2 in the same assay as above.
Outline: as §1

Binder | SPOT peptide array binding signal intensity
NTMKKRPAPPSLPSL | 257

The binders below were run against SpCyk3 in the same assay as above.
Outline: as §1

Binder | SPOT peptide array binding signal intensity
NTMKKRPAPPSLPSL | 2

What follows are binders tested against SpHof1 in the same assay as above.
Outline: as §1

Binder | SPOT peptide array binding signal intensity
NTMKKRPAPPSLPSL | 144

Each binder was assayed against SpHof1-2 in the same assay as above.
Outline: as §1

Binder | SPOT peptide array binding signal intensity
NTMKKRPAPPSLPSL | 41.8

The binders below were run against SpHof1-3 in the same assay as above.
Outline: as §1

Binder | SPOT peptide array binding signal intensity
NTMKKRPAPPSLPSL | 227

The binders below were run against SpHse1 in the same assay as above.
Outline: as §1

Binder | SPOT peptide array binding signal intensity
NTMKKRPAPPSLPSL | 602

Each binder was assayed against SpLsb1 in the same assay as above.
Outline: as §1

Binder | SPOT peptide array binding signal intensity
NTMKKRPAPPSLPSL | 12.2

These binders were tested against SpLsb4 in the same assay as above.
Outline: as §1

Binder | SPOT peptide array binding signal intensity
NTMKKRPAPPSLPSL | 788

The binders below were run against SpMyo1 in the same assay as above.
Outline: as §1

Binder | SPOT peptide array binding signal intensity
NTMKKRPAPPSLPSL | 196

Each binder was assayed against SpNbp2 in the same assay as above.
Outline: as §1

Binder | SPOT peptide array binding signal intensity
NTMKKRPAPPSLPSL | 308

Each binder was assayed against SpPex13 in the same assay as above.
Outline: as §1

Binder | SPOT peptide array binding signal intensity
NTMKKRPAPPSLPSL | 55

The binders below were run against SpRvs167 in the same assay as above.
Outline: as §1

Binder | SPOT peptide array binding signal intensity
NTMKKRPAPPSLPSL | 110

These binders were tested against SpSla1-D1-D2 in the same assay as above.
Outline: as §1

Binder | SPOT peptide array binding signal intensity
NTMKKRPAPPSLPSL | 15

The binders below were run against SpSla1-D3 in the same assay as above.
Outline: as §1

Binder | SPOT peptide array binding signal intensity
NTMKKRPAPPSLPSL | 156
